# A selection: hits, their analogues and other compounds. The true share with any hit is near 7.9%.
# HT1080 IDH1KD tx = qHTS for induction of synthetic lethality in tumor cells producing 2HG: qHTS for the HT-1080-IDH1KD cell line; HT-1080 IDH1 knockdown viability, ATP luminescence, 48 h; Potency, µM (series often up to 46.1 µM), inactives show at the top dose activity, negative = toxicity, usual class: cytotoxic; 360,000 compounds, 2% hits; AID 686971, 2013;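 note: 0% = DMSO wells and -100% = cell-free medium wells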
#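 In this qHTS, HT-1080 cells depleted of IDH1 are exposed for 48 h at 37 °C to compound titrations. Toxicity is scored from CellTiter-Glo luminescence, with DMSO as full viability and medium alone as none.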
# KB-V1 cytotox = qHTS assay for MDR1-selective chemotherapeutics: Primary screen using the drug-selected MDR subline cells KB-V1 | KB-V1 MDR cells viability, CellTiter-Glo, 72 h | Potency, µM (series often up to 46.1 µM), usual class: cytotoxic | AID 1347076, 2019 | 400,000 compounds, 3.4% hits; note: % is set by controls: 0 for no effect and ±100 for the full control effect; nearly all actives have a fitted effect of over 60% in size
#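 KB-V1, DMEM (no phenol red) + 10% FBS; cpd pin-transferred, titration series; 72 h, 37 degrees C; CellTiter-Glo, luminescence. Data normalized, curve-fit.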
# KB-3-1 tox = qHTS assay for MDR1-selective chemotherapeutics: Primary screen using the parental adenocarcinoma cell KB-3-1 | Potency, µM (highest dose often 46.1 µM), most hits filed as cytotoxic | KB-3-1 viability, CellTiter-Glo ATP luminescence, 72 h | 400,000 compounds, 1.4% hits; note: % is set by controls: 0 for no effect and ±100 for the full control effect; nearly all actives have a fitted effect of over 60% in size
#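 KB-3-1 cells, DMEM (no phenol red) + 10% FBS; compound by pin transfer, 72 h, 37 °C. Readout: CellTiter-Glo luminescence after 10 min. Data normalized, curve-fitted.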
# HT1080-NT tox = qHTS for induction of synthetic lethality in tumor cells producing 2HG: qHTS for the HT-1080-NT fibrosarcoma cell line; HT-1080-NT fibrosarcoma viability, CellTiter-Glo ATP luminescence, 48 h; Potency, µM (highest dose often 46.1 µM), without a hit: at the top dose activity, negative = less viability, most hits filed as cytotoxic; 360,000 compounds, 1.6% hits; AID 686970, 2013;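 note: NT is the 2HG producing partner of a matched IDH1 knockdown line; 0% = DMSO-treated cells and -100% = media-only wells without cells; nearly all actives have a fitted effect of over 55% in size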
#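 HT-1080-NT; 750 cells/well; 5% FBS RPMI; 48 h compound, 37 degrees C; CellTiter-Glo luminescence; curve fitting and curve-class assignment.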
# SW480 rerep = A quantitative high throughput screen for small molecules that induce DNA re-replication in SW480 colon adenocarcinoma cells; 340,000 compounds, 1.8% hits; Potency, µM (doses to about 46.1 µM), for the others: top-dose re-replication activation, actives largely listed as activators; SW480 DNA re-replication, Hoechst DNA content imaging, 48 h; note: % of control where 0% means no effect; nearly all actives have a fitted effect of over 55% in size
#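 First, 250 cells per well were seeded. Next, compound or vehicle (23 nL) was pinned in, plates sat 48 hr at 37 C. Finally Hoechst was added for 40 min before fluorescence scanning.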
# MCF10A rereplic = A quantitative high throughput screen for small molecules that induce DNA re-replication in MCF 10a normal breast cells; 350,000 compounds, 2.9% hits; Potency, µM (top dose mostly 46.1 µM), inactives show at the highest dose activity, positive = re-replication, hits mostly activators; MCF 10A DNA re-replication, Hoechst nuclear intensity, 48 h; note: % of control where 0% means no effect; nearly all actives have a fitted effect of over 50% in size
# * hit, by the source's call; i = inactive; ? = inconclusive; . = no result given. Calls come from the whole dose curve; as a rule, active = well fitted curve in the direction sought with a large enough effect; inconclusive = small, poorly fitted or top-dose-only effect, or another doubt; inactive = no such curve, though single readings can be large; an effect the other way counts as inactive or inconclusive. Potency is the fitted concentration of half-maximal effect.
SMILES,HT1080 IDH1KD tx,KB-V1 cytotox,KB-3-1 tox,HT1080-NT tox,SW480 rerep,MCF10A rereplic
COc1ccccc1CNc1ncnc2sccc12,-24%,5.2µM*,?,?,-5%,19%
N=c1c(C(=O)NC2CCCCC2)cc2c(=O)n3ccccc3nc2n1CCc1ccccc1,2%,i,i,-1%,2.3µM*,2.6µM*
Cc1ccccc1CN1[C@@H](Cc2ccccc2)COCCS1(=O)=O,7%,i,i,0%,-5%,?
COC(=O)C1=C(C(=O)OC)SC2(S1)C(C(=O)OC)=C(C(=O)OC)SC1=C2c2cccc(C)c2NC1(C)C,7.1µM*,i,i,4µM*,?,16%
NC(=O)Nc1cc(Cl)ccc1Cl,8%,i,i,13%,-9%,-4%
NC(=O)c1sc2nc3c(c(-c4ccco4)c2c1N)CCC3,-26%,?,i,0%,7%,-15%
CC1COc2ccccc2N1S(=O)(=O)c1ccc(Cl)cc1 (configuration not stated),-25%,i,i,-13%,?,21µM*
Cc1cc(/C=C2\SC(=S)N(C)C2=O)c(C)n1-c1cccc(O)c1,-8%,?,?,-11%,17%,13µM*
Cc1ccccc1C(=O)Nc1ccnn1C1CCN(C(=O)C2CCOC2)CC1 (configuration not stated),3%,.,.,0%,5%,1%
COc1ccc(S(=O)(=O)N2CCN(C(=O)c3ccc([N+](=O)[O-])o3)CC2)cc1,?,i,i,?,?,?
CC(=O)N1/C(=C/c2ccc(N(C)C)cc2)C(=O)c2ccccc21,?,i,?,3.3µM*,2.1µM*,?
Cc1[nH]nc2nc(SCC(=O)NCCC3=CCCCC3)n(-c3ccc(Br)cc3)c(=N)c12,?,i,?,21µM*,21%,-2%
C(=C\c1nc(N2CCCC2)c2ccccc2n1)/c1ccccc1,?,?,23µM*,26µM*,?,?
C[C@]12CC[C@@H]3c4ccc(O)cc4CC[C@H]3[C@@H]1CC[C@@H]2OC(=O)CCC(=O)O,-8%,?,i,-34%,-6%,19%
COc1ccc(CCN2C(=O)c3ccccc3C2c2nnnn2-c2ccc3c(c2)OCCO3)cc1OC (configuration not stated),20%,?,i,2%,.,.
CCOC(=O)C1CCCN(C(=O)CCS(=O)(=O)c2cc3c(cc2Cl)NC(=O)CO3)C1 (configuration not stated),.,i,i,.,.,.
Cc1cccc(N2CCN(C(=O)c3cc4c(=O)n(C)c5ccccc5c4s3)CC2)c1C,.,i,i,.,.,.
O=C(NCc1cccs1)C1CC(c2ccc(Cl)c(Cl)c2)=NO1 (configuration not stated),-25%,i,i,-28%,-4%,2.3µM*
CC(C)(C)c1ccc(S(=O)(=O)/N=C2\C=C(NS(=O)(=O)c3ccccc3)C(=O)c3ccccc32)cc1,16µM*,i,i,23µM*,?,-17%
C(=N\N=C\c1ccncc1)/c1ccncc1,-12%,i,i,0%,1%,0%

# Assay outcomes from PubChem BioAssay.
